Reference: PubChem BioAssay (NCATS)
Inconclusive results are not listed. Activity calls are given as the source filed them. The call rests on the fitted dose curve; in most records, active means well fitted cell-killing curve with a large enough effect; inconclusive means small, poorly fitted or top-dose-only effect, or effect the other way; inactive means flat fitted curve, though single readings scatter. Where a SMILES comes first, the peptide text is derived from it.

Tests used:
Test in all cases: Primary qHTS to identify gynecologic anti-cancer compounds using libraries of approved drugs and bioactive compounds (AID 1345084); further: nearly all actives have a fitted effect of over 55% in size
[1] = test system: C33A; conditions: Gynecologic cancer cell panel viability, ATPlite luminescence, 48 h; series mostly up to 57.5 µM
Outline: (§1)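 Cell viability after 48 h drug treatment, ATPlite luminescence readout; five doses.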

[2] = test system: CAOV3; conditions: Gynecologic cancer cell panel viability, ATPlite luminescence, 48 h; series mostly up to 57.5 µM
Outline: as §1

[3] = test system: CASKI; conditions: Gynecologic cancer cell panel viability, ATPlite luminescence, 48 h; series mostly up to 57.5 µM
Outline: as §1

[4] = test system: Es-2; conditions: Gynecologic cancer cell panel viability, ATPlite luminescence, 48 h; series mostly up to 57.5 µM
Outline: as §1

[5] = test system: HeLa; conditions: Gynecologic cancer cell panel viability, ATPlite luminescence, 48 h; series mostly up to 57.5 µM
Outline: as §1

[6] = test system: Hek293T; conditions: Gynecologic cancer cell panel viability, ATPlite luminescence, 48 h, control line for the selectivity index; series mostly up to 57.5 µM
Outline: as §1

[7] = test system: JEG-3; conditions: Gynecologic cancer cell panel viability, ATPlite luminescence, 48 h; series mostly up to 57.5 µM
Outline: as §1

[8] = test system: OV90; conditions: Gynecologic cancer cell panel viability, ATPlite luminescence, 48 h; series mostly up to 57.5 µM
Outline: as §1

[9] = test system: PA-1; conditions: Gynecologic cancer cell panel viability, ATPlite luminescence, 48 h; series mostly up to 57.5 µM
Outline: as §1

[10] = test system: SKOV3; conditions: Gynecologic cancer cell panel viability, ATPlite luminescence, 48 h; series mostly up to 57.5 µM
Outline: as §1

[11] = test system: Tov-21-G; conditions: Gynecologic cancer cell panel viability, ATPlite luminescence, 48 h; series mostly up to 57.5 µM
Outline: as §1

[12] = test system: Tov112D; conditions: Gynecologic cancer cell panel viability, ATPlite luminescence, 48 h; series mostly up to 57.5 µM
Outline: as §1
On the % scale 0 is the no-effect control and ±100 the full control effect.

C[C@H]1CCN2C[C@]34C[C@@]5(C(=O)Nc6c5ccc5c6OC=CC(C)(C)O5)C(C)(C)C3C[C@]12C(=O)N4C (stereo not given in full)
inactive: Potency [1] | Potency [2] | outcome [3] | Potency [4] | Potency [5] | Potency [6] | Potency [7] | Potency [8] | Potency [9] | Potency [10] | Potency [11] | Potency [12]

COc1ccc(C(=O)OC2C3C=COC(OC4OC(CO)C(O)C(O)C4O)C3C3(CO)OC23)cc1OC (stereo not given)
inactive: Potency [1] | Potency [2] | outcome [3] | Potency [4] | Potency [5] | Potency [6] | Potency [7] | Potency [8] | Potency [9] | Potency [10] | Potency [11] | Potency [12]

CCC(C)C(C(=O)O)N1Cc2c(OCC=C(C)C)c(C)c(OC)c(C(=O)O)c2C1=O (stereo not given)
inactive: Potency [1] | Potency [2] | outcome [3] | Potency [4] | Potency [5] | Potency [6] | Potency [7] | Potency [8] | Potency [9] | Potency [10] | Potency [11] | Potency [12]

CC1=C[C@H]2[C@@H](CC1=O)[C@H](C)C[C@H](O)[C@H]2C(C)C
inactive: Potency [1] | Potency [2] | outcome [3] | Potency [4] | Potency [5] | Potency [6] | Potency [7] | Potency [8] | Potency [9] | Potency [10] | Potency [11] | Potency [12]

C=CC(C)(O)CC/C=C(\C)C(=O)O[C@@H]1[C@@H](O)[C@H](OC(C)(C=C)CC/C=C(\C)C(=O)O[C@@H]2O[C@H](CO)[C@@H](O)[C@H](O)[C@H]2O)O[C@H](CO)[C@H]1OC(=O)/C(C)=C/CCC(C)(O)C=C (stereo not given in full)
inactive: activity change, negative = cytotoxicity [1] 1.06% [at 11.6 µM] | activity change, negative = cytotoxicity [2] -0.925% [at 11.6 µM] | activity change, negative = cytotoxicity [3] -1.1% [at 11.6 µM] | activity change, negative = cytotoxicity [4] 0.394% [at 11.6 µM] | activity change, negative = cytotoxicity [5] -4.07% [at 11.6 µM] | activity change, negative = cytotoxicity [6] 7.88% [at 11.6 µM] | activity change, negative = cytotoxicity [7] -0.355% [at 11.6 µM] | activity change, negative = cytotoxicity [8] -1.43% [at 11.6 µM] | activity change, negative = cytotoxicity [9] 3.07% [at 11.6 µM] | activity change, negative = cytotoxicity [10] -0.696% [at 11.6 µM] | activity change, negative = cytotoxicity [11] 0.188% [at 11.6 µM] | activity change, negative = cytotoxicity [12] -0.614% [at 11.6 µM]

CC(C)=CCC[C@](C)(O[C@@H]1O[C@H](CO)[C@@H](O)[C@H](O)[C@H]1O)[C@H]1CC[C@]2(C)[C@@H]1[C@H](O)CC1[C@@]3(C)CC[C@H](O)C(C)(C)C3[C@@H](O[C@@H]3O[C@H](CO)[C@@H](O)[C@H](O)[C@H]3O[C@@H]3O[C@@H](C)[C@H](O)[C@@H](O)[C@H]3O)C[C@]12C (stereo not given in full)
inactive: activity change, negative = cytotoxicity [1] -11.8% [at 11.6 µM] | activity change, negative = cytotoxicity [2] -9.95% [at 11.6 µM] | activity change, negative = cytotoxicity [3] -3.66% [at 11.6 µM] | activity change, negative = cytotoxicity [4] 5.12% [at 11.6 µM] | activity change, negative = cytotoxicity [5] 11.5% [at 11.6 µM] | activity change, negative = cytotoxicity [6] -2.65% [at 11.6 µM] | activity change, negative = cytotoxicity [7] -0.108% [at 11.6 µM] | activity change, negative = cytotoxicity [8] -3.64% [at 11.6 µM] | activity change, negative = cytotoxicity [9] 24.4% [at 11.6 µM] | activity change, negative = cytotoxicity [10] 18.8% [at 11.6 µM] | activity change, negative = cytotoxicity [11] -0.988% [at 11.6 µM] | activity change, negative = cytotoxicity [12] 2.74% [at 11.6 µM]

C[C@H]1[C@H](C)CC[C@]2(C(=O)OC3OC(CO)C(O)C(O)C3O)CC[C@]3(C(=O)O)C(=CCC4[C@@]5(C)CC[C@H](O[C@@H]6O[C@@H](C)[C@H](OC7OC(CO)C(O)C(O)C7O)[C@@H](O)[C@H]6O)C(C)(C)C5CC[C@]43C)[C@H]12 (stereo not given in full)
inactive: activity change, negative = cytotoxicity [1] -28.6% [at 11.6 µM] | activity change, negative = cytotoxicity [2] 3.53% [at 11.6 µM] | activity change, negative = cytotoxicity [3] 6.49% [at 11.6 µM] | activity change, negative = cytotoxicity [4] 4.54% [at 11.6 µM] | activity change, negative = cytotoxicity [5] -0.904% [at 11.6 µM] | activity change, negative = cytotoxicity [6] 6.98% [at 11.6 µM] | activity change, negative = cytotoxicity [7] 7.38% [at 11.6 µM] | activity change, negative = cytotoxicity [8] 2.97% [at 11.6 µM] | activity change, negative = cytotoxicity [9] -4.62% [at 11.6 µM] | activity change, negative = cytotoxicity [10] 0% [at 11.6 µM] | activity change, negative = cytotoxicity [11] 0.351% [at 11.6 µM] | activity change, negative = cytotoxicity [12] -1.72% [at 11.6 µM]

COC(=O)C1=CO[C@@H](O[C@@H]2O[C@H](CO)[C@@H](O)[C@H](O)[C@H]2O)[C@@H]2[C@@H](C)[C@@H](OC(=O)/C=C/c3ccccc3)[C@@H](O)[C@H]12
inactive: Potency [1] | Potency [2] | outcome [3] | Potency [4] | Potency [5] | Potency [6] | Potency [7] | Potency [8] | Potency [9] | Potency [10] | Potency [11] | Potency [12]

C=CCc1cc(OC)c(OC(C)C(O)c2ccc(O)c(OC)c2)c(OC)c1 (stereo not given)
inactive: Potency [1] | Potency [2] | outcome [3] | Potency [4] | Potency [5] | Potency [6] | Potency [7] | Potency [8] | Potency [9] | Potency [10] | Potency [11] | Potency [12]

C[C@@H](c1ccccc1)N(C(N)=NC#N)c1cccc2ncccc12
inactive: Potency [1] | Potency [2] | outcome [3] | Potency [4] | Potency [5] | Potency [6] | Potency [7] | Potency [8] | Potency [9] | Potency [10] | Potency [11] | Potency [12]

CC(=O)O[C@@H]1[C@H](OC(C)=O)C[C@@]2(C)C(CC[C@@H](C)[C@]23Cc2c(O)cc4c(c2O3)CN([C@@H](CCC(=O)O)C(=O)O)C4=O)C1(C)C (stereo not given in full)
inactive: Potency [1] | Potency [2] | outcome [3] | Potency [4] | Potency [5] | Potency [6] | Potency [7] | Potency [8] | Potency [9] | Potency [10] | Potency [11] | Potency [12]

COc1ccc(/C=C/C(N)=O)cc1OC
inactive: Potency [1] | Potency [2] | outcome [3] | Potency [4] | Potency [5] | Potency [6] | Potency [7] | Potency [8] | Potency [9] | Potency [10] | Potency [11] | Potency [12]

CC(C)C1NC(=O)CNC(=O)C2CCCN2C(=O)C(Cc2c[nH]c3ccccc23)NC(=O)CNC(=O)C(Cc2ccc(O)cc2)NC(=O)CNC1=O (stereo not given) (cyclo(GVGYGWP); configuration not given here)
inactive: Potency [1] | Potency [2] | outcome [3] | Potency [4] | Potency [5] | Potency [6] | Potency [7] | Potency [8] | Potency [9] | Potency [10] | Potency [11] | Potency [12]

COc1cc(/C=C/C(=O)O[C@@H]2C[C@](O)(C(=O)O)C[C@@H](O)[C@H]2O)ccc1O
inactive: Potency [1] | Potency [2] | outcome [3] | Potency [4] | Potency [5] | Potency [6] | Potency [7] | Potency [8] | Potency [9] | Potency [10] | Potency [11] | Potency [12]

N#CC1C(=O)N=C(c2cc(Cl)ccc2O)C=C1c1cc(OCc2ccccc2)cc(OCc2ccccc2)c1 (stereo not given)
inactive: Potency [1] | Potency [2] | outcome [3] | Potency [4] | Potency [5] | Potency [6] | Potency [7] | Potency [8] | Potency [9] | Potency [10] | Potency [11] | Potency [12]

COc1cccc(OC)c1-c1nc(C(=O)N[C@@H](CC(C)C)C(=O)O)cn1-c1ccnc2cc(Cl)ccc12
inactive: Potency [1] | Potency [2] | outcome [3] | Potency [4] | Potency [5] | Potency [6] | Potency [7] | Potency [8] | Potency [9] | Potency [10] | Potency [11] | Potency [12]

COc1ccnc(CCc2nc3ncccc3[nH]2)c1
inactive: Potency [1] | Potency [2] | outcome [3] | Potency [4] | Potency [5] | Potency [6] | Potency [7] | Potency [8] | Potency [9] | Potency [10] | Potency [11] | Potency [12]

C[C@H]1CC(=O)C2=C(C1)C(O)C(O)[C@@]1(O)[C@H]2C(=O)c2cccc(O)c2[C@@H]1O (stereo not given in full)
inactive: Potency [1] | Potency [2] | outcome [3] | Potency [4] | Potency [5] | Potency [6] | Potency [7] | Potency [8] | Potency [9] | Potency [10] | Potency [11] | Potency [12]

COc1c2cc(c(O[C@@H]3O[C@H](CO)[C@@H](O)[C@H](O)[C@H]3O)c1OC)CCCCC(O)CCc1ccc(O)c-2c1 (stereo not given in full)
inactive: Potency [1] | Potency [2] | outcome [3] | Potency [4] | Potency [5] | Potency [6] | Potency [7] | Potency [8] | Potency [9] | Potency [10] | Potency [11] | Potency [12]

CC(=O)C1CCC(=O)N1Cc1ccccc1 (stereo not given)
inactive: Potency [1] | Potency [2] | outcome [3] | Potency [4] | Potency [5] | Potency [6] | Potency [7] | Potency [8] | Potency [9] | Potency [10] | Potency [11] | Potency [12]

CCC(C)C(=O)O[C@H]1[C@@H](O[C@H]2O[C@H](CO)[C@@H](O)[C@H](O)[C@H]2O)O[C@H](CO)[C@@H](O)[C@@H]1O (stereo not given in full)
inactive: Potency [1] | Potency [2] | outcome [3] | Potency [4] | Potency [5] | Potency [6] | Potency [7] | Potency [8] | Potency [9] | Potency [10] | Potency [11] | Potency [12]

COC(=O)C[C@H]1C(C)(C)[C@H](OC(=O)C(C)C)C2CC3=C4CC(=O)O[C@@H](c5ccoc5)[C@]4(C)CCC3[C@@]1(C)C2=O (stereo not given in full)
inactive: Potency [1] | Potency [2] | outcome [3] | Potency [4] | Potency [5] | Potency [6] | Potency [7] | Potency [8] | Potency [9] | Potency [10] | Potency [11] | Potency [12]

COC1OC(O)C2(CCC3(O2)C(C)CC2OC(=O)C4(C)CCCC3(C)C24)C1O (stereo not given)
inactive: Potency [1] | Potency [2] | outcome [3] | Potency [4] | Potency [5] | Potency [6] | Potency [7] | Potency [8] | Potency [9] | Potency [10] | Potency [11] | Potency [12]

Cc1cc(OCCN2CCOCC2)nn1-c1ccc2ccccc2c1
inactive: Potency [1] | Potency [2] | outcome [3] | Potency [4] | Potency [5] | Potency [6] | Potency [7] | Potency [8] | Potency [9] | Potency [10] | Potency [11] | Potency [12]

CCc1cc(CC[C@]2(C3CCCC3)CC(O)=C(Cc3nc4nc(C)cc(C)n4n3)C(=O)O2)cc(CC)n1
inactive: Potency [1] | Potency [2] | outcome [3] | Potency [4] | Potency [5] | Potency [6] | Potency [7] | Potency [8] | Potency [9] | Potency [10] | Potency [11] | Potency [12]
